Test results: PubChem BioAssay (Tox21)
Results filed as inconclusive are left out. Activity calls are given as the source filed them. Calls follow the shape of the full dose curve.

What was measured:
[1] = target: Acetylcholinesterase (Homo sapiens) (UniProt P22303); test: Acetylcholinesterase (AChE) small molecule antagonists: colormetric cell-based qHTS assay (AID 1347395); also: nearly all actives have a fitted effect of over 30% in size; also: potency is read from the fitted curve at half-maximal effect
How it was run: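 Endogenous AChE of human neuroblastoma SH-SY5Y cells was measured with an Ellman-type DTNB/acetylthiocholine mix. Compound pretreatment lasted 30 min at 37 C; substrate reaction ran 90 min at 37 C.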

[2] = target: Acetylcholinesterase (Homo sapiens) (UniProt P22303); test: Acetylcholinesterase (AChE) small molecule antagonists: enzyme-based qHTS assay (AID 1347397); conditions: Potency: AChE enzyme activity inhibition; outcome: AChE enzyme activity inhibition; also: nearly all actives have a fitted effect of over 55% in size; also: potency is read from the fitted curve at half-maximal effect
How it was run: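 Tox21 library chemicals are tested in qHTS format against recombinant human AChE. The enzyme, dispensed at 50 mU/mL, sits with compound for 30 min at room temperature. A DTNB–acetylthiocholine cocktail follows, and colour is read after 10 min.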

[3] = target: Acetylcholinesterase (Homo sapiens) (UniProt P22303); test: Acetylcholinesterase (AChE) small molecule antagonists: fluorescence cell-based qHTS assay (AID 1347398); conditions: Potency: AChE activity; outcome: AChE activity; also: nearly all actives have a fitted effect of over 50% in size; also: potency is read from the fitted curve at half-maximal effect
How it was run: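 Cellular AChE inhibition: SH-SY5Y cells treated with test chemical for 30 min at 37 C, then acetylthiocholine hydrolysis followed over 40 min at room temperature via thiocholine-reactive Thiolite Green fluorescence (490/520 nm).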

[4] = target: Acetylcholinesterase (Homo sapiens) (UniProt P22303); test: Acetylcholinesterase (AChE) small molecule antagonists: enzyme-based qHTS assay with human liver microsomes (AID 1347399); conditions: Potency: qHTS inhibition; outcome: qHTS inhibition; also: nearly all actives have a fitted effect of over 60% in size
How it was run: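 Recombinant human AChE (50 mU/mL in the enzyme mix) and human liver microsomes (0.25 mg/mL final) were preincubated with compound and NADPH (0.25 mg/mL final) for 30 min at 37 C. Acetylthiocholine/DTNB was then added; thiocholine was read colorimetrically after 10 min at room temperature.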
% is scaled to controls: 0 for no effect and ±100 for the full control effect.

Chain of Acetylcholinesterase (Homo sapiens) (P22303 whole entry, looked up): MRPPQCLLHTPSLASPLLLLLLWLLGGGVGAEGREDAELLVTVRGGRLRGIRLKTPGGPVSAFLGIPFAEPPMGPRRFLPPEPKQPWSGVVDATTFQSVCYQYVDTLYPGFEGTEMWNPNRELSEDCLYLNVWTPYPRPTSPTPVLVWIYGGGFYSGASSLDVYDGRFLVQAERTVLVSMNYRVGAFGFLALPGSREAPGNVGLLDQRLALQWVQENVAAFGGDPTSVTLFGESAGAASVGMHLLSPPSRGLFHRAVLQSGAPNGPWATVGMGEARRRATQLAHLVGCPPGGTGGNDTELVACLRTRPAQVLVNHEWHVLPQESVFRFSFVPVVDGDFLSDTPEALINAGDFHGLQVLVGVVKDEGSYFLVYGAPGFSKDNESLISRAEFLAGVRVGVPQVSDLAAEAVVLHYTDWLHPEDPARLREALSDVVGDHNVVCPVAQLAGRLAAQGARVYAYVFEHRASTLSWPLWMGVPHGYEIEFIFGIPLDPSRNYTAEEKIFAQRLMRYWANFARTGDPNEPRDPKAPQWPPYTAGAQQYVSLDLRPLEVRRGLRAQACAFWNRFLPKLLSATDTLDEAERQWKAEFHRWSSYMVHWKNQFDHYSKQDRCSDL

O=[N+]([O-])c1ccc(O)cc1C(F)(F)F
inactive: Potency [1] | Potency [2] | Potency [3]

CCC1(c2ccccc2)C(=O)NCNC1=O
inactive: Potency [1] | Potency [2] | Potency [3]

COc1ccc(OC)c(C(O)CNC(=O)CN)c1 (stereo not drawn)
inactive: Potency [1] | Potency [2] | Potency [3]

CCCCCCCCCO
inactive: Potency [1] | Potency [2] | Potency [3]

NC(=O)Cc1cccc2ccccc12
inactive: Potency [1] | Potency [2] | Potency [3]

C[C@H]1C[C@H]2[C@@H]3CCC4=CC(=O)C=C[C@]4(C)[C@@]3(Cl)[C@@H](O)C[C@]2(C)[C@@]1(O)C(=O)CO
inactive: Potency [1] | Potency [2] | Potency [3]

CC(C)c1nnc2ccc(-c3ocnc3-c3cc(F)ccc3F)cn12
inactive: Potency [1] | Potency [2] | Potency [3]

CC(C)(C)C1CCCCC1O (stereo not drawn)
inactive: Potency [1] | Potency [2] | Potency [3]

CC1=NN(c2cc(S(=O)(=O)O)ccc2Cl)C(=O)C1N=Nc1ccccc1 (stereo not drawn)
inactive: Potency [1] | Potency [2] | Potency [3]

CCCCC[Si](OCC)(OCC)OCC
inactive: Potency [1] | Potency [2] | Potency [3]

CC(=O)CCC(C)C
inactive: Potency [1] | Potency [2] | Potency [3]

CC(C)(C)CC(=O)OCC(=O)[C@@]1(O)CC[C@H]2[C@@H]3CCC4=CC(=O)C=C[C@]4(C)[C@H]3[C@@H](O)C[C@@]21C
inactive: Potency [1] | Potency [2] | Potency [3]

CC(NCCC(c1ccccc1)c1ccccc1)c1ccccc1 (stereo not drawn)
inactive: Potency [1] | Potency [2] | Potency [3]

O=C(O)CCc1nc(-c2ccccc2)c(-c2ccccc2)o1
inactive: Potency [1] | Potency [2] | Potency [3]

Cc1cccc(Nc2cc(Cl)nc(SCC(=O)O)n2)c1C
inactive: Potency [1] | Potency [2] | Potency [3]

OC[C@@H](O)[C@@H](O)[C@H](O)[C@H](O)CO
inactive: Potency [1] | Potency [2] | Potency [3]

COC(=O)c1ccccc1O
inactive: Potency [1] | Potency [2] | Potency [3]

O=C1c2ccccc2C(=O)N1CCc1noc(-c2ccc(CN3CCCCCC3)s2)n1
active: Potency [1] 6.51 µM | Potency [2] 23.1 µM | Potency [3] 3.26 µM

Nc1cc(=O)[nH]c(N)n1
inactive: Potency [1] | Potency [2] | Potency [3]

CC(C)(Oc1ccc(Cl)cc1)C(=O)OCCCOC(=O)C(C)(C)Oc1ccc(Cl)cc1
inactive: Potency [1] | Potency [2] | Potency [3]

CCCCCCCCCC
inactive: Potency [1] | Potency [2] | Potency [3]

Cc1ccccc1Cl
inactive: Potency [1] | Potency [2] | Potency [3]

CCOC(=O)CC(C(C)=O)C(C)=O
inactive: Potency [1] | Potency [2] | Potency [3]

CCN(C(=O)c1cc(C)cc(OC[C@H](C)Nc2ccncc2)c1)C(C)C
active: Potency [1] 12.5 µM | Potency [2] 22.2 µM | Potency [3] 6.26 µM

O=C(O)CCCCC(=O)O
inactive: Potency [1] | Potency [2] | Potency [3]

CCCCCCC=O
inactive: Potency [1] | Potency [2] | Potency [3]

CCOc1ccc2nc(N)sc2c1
inactive: Potency [1] | Potency [2] | Potency [3]

CCCCCCCC(=O)OCC(O)CO (stereo not drawn)
inactive: Potency [1] | Potency [2] | Potency [3]

CCCC(=O)c1cc(O)c(O)cc1O
inactive: Potency [1] | Potency [2] | Potency [3]

CCN1CCN(c2cc(-c3ccc(F)cc3)c3c(n2)CCCCCC3)CC1
inactive: activity, negative = inhibition [1] 2.78% [at 23.6 µM] | activity change, negative = inhibition [2] 1.01% [at 23.6 µM] | activity change, negative = inhibition [3] 7.25% [at 23.8 µM]

COC1=CC(=O)C[C@@H](C)[C@]12Oc1c(Cl)c(OC)cc(OC)c1C2=O
inactive: Potency [1] | Potency [2] | Potency [3]

CCCCCCCCCCCC(=O)OCC(C)OC(=O)CCCCC(=O)O (stereo not drawn)
inactive: Potency [1] | Potency [2] | Potency [3]

BrCCOc1ccccc1
inactive: Potency [1] | Potency [2] | Potency [3]

O=C1Nc2ccccc2C1=O
inactive: Potency [1] | Potency [2] | Potency [3]

CN1CCN(c2c(F)cc3c(=O)c(C(=O)O)cn4c3c2OCN4C)CC1
inactive: activity, negative = inhibition [1] 1.67% [at 23.6 µM] | activity change, negative = inhibition [2] 0.0377% [at 23.6 µM] | activity change, negative = inhibition [3] 5.01% [at 23.8 µM]

CC(C)NCC(O)COc1ccc(CC(N)=O)cc1 (stereo not drawn)
inactive: Potency [1] | Potency [2] | Potency [3]

CCCCCCCCCCCCCCCCBr
inactive: activity, negative = inhibition [1] 0.0868% [at 23.6 µM] | activity change, negative = inhibition [2] 2.89% [at 23.6 µM] | activity change, negative = inhibition [3] -0.68% [at 23.8 µM]

CC(C)(C)NCC(O)c1ccc(O)c(CO)c1 (stereo not drawn)
inactive: Potency [1] | Potency [2] | Potency [3]

CCN[C@@H]1C[C@H](N)[C@@H](OC2OC(CN)=CCC2N)[C@H](O)[C@H]1O[C@H]1OC[C@](C)(O)[C@H](NC)[C@H]1O (stereo partly drawn)
inactive: activity, negative = inhibition [1] 0.264% [at 0.435 µM] | activity change, negative = inhibition [2] 0.139% [at 0.435 µM] | activity change, negative = inhibition [3] 7.61% [at 0.439 µM]

O=C1c2c(O)ccc([N+](=O)[O-])c2C(=O)c2c([N+](=O)[O-])ccc(O)c21
active: Potency [1] 0.789 µM | Potency [2] 25 µM | Potency [3] 8.86 µM

CNCCCN1c2ccccc2CCc2ccccc21
inactive: Potency [1] | Potency [2] | Potency [3]

OC(CCN1CCCCC1)(c1ccccc1)C1CCCCC1 (stereo not drawn)
inactive: outcome [1] | outcome [2] | outcome [3] | outcome [4]

O=C(O)c1ccc2cc(C(=O)O)ccc2c1
inactive: Potency [1] | Potency [2] | Potency [3] | Potency [4]

CC(=O)Nc1ccc(C(=O)CCl)cc1
inactive: Potency [1] | Potency [2] | Potency [3] | Potency [4]

CS(=O)(=O)c1ccc([C@@H](O)[C@@H](CF)NC(=O)C(Cl)Cl)cc1
inactive: Potency [1] | Potency [2] | Potency [3]

CCCCC(CC)COC(=O)CCCCCCCC(=O)OCC(CC)CCCC (stereo not drawn)
inactive: Potency [1] | Potency [2] | Potency [3] | Potency [4]

CC(C)CCCC(=O)O
inactive: Potency [1] | Potency [2] | Potency [3] | Potency [4]

COc1ccc(COC(C)=O)cc1
inactive: Potency [1] | Potency [2] | Potency [3] | Potency [4]

CCCC(CCC)(C(=O)OCC)C(=O)OCC
inactive: Potency [1] | Potency [2] | Potency [3] | Potency [4]

CCCC[C@H]1CN(CC2CCOCC2)C(=O)OC12CCN(C1(C)CCN(C(=O)c3c(C)ncnc3C)CC1)CC2
inactive: Potency [1] | Potency [2] | Potency [3] | Potency [4]

COC(Cc1ccccc1)OC
inactive: Potency [1] | Potency [2] | Potency [3] | Potency [4]

FC(F)(F)c1ccccc1-n1ccnc1
inactive: Potency [1] | Potency [2] | Potency [3] | Potency [4]

CC(O)CC(C)(C)O (stereo not drawn)
inactive: Potency [1] | Potency [2] | Potency [3] | Potency [4]

O=S1(=O)c2cccc3cccc(c23)N1CCCN1CCN(c2ccc(F)cc2)CC1
inactive: Potency [1] | Potency [2] | Potency [3] | Potency [4]

OCC(CO)(CO)CO
inactive: Potency [1] | Potency [2] | Potency [3] | Potency [4]

CCCCCCCCCCn1cc[n+](CCCCCCCCCC)c1C
inactive: Potency [4]
active: Potency [1] 79.8 µM | Potency [2] 35.6 µM | Potency [3] 40 µM

O=C(O)Cc1cccc2ccccc12
inactive: Potency [1] | Potency [2] | Potency [3] | Potency [4]

CCCCCCCCCCCCCCC(=O)NC(CO)CCCCCCCCCCCCCC (stereo not drawn)
inactive: Potency [1] | Potency [2] | Potency [3] | Potency [4]

CC(=O)OCC(=O)[C@@]1(O)CC[C@H]2[C@@H]3CCC4=CC(=O)CC[C@]4(C)[C@H]3C(=O)C[C@@]21C
inactive: Potency [1] | Potency [2] | Potency [3] | Potency [4]

CC(C)(C)NC(N)=O
inactive: Potency [1] | Potency [2] | Potency [3] | Potency [4]

COc1cc2[nH]c(=O)[nH]c(=O)c2cc1OC
inactive: Potency [1] | Potency [2] | Potency [3] | Potency [4]

Nc1ccc(C(=O)O)cc1
inactive: Potency [1] | Potency [2] | Potency [3] | Potency [4]

[O-][N+](=Nc1ccccc1)c1ccccc1
inactive: Potency [1] | Potency [2] | Potency [3] | Potency [4]

C/C=C/C(=O)CCCC
inactive: Potency [1] | Potency [2] | Potency [3] | Potency [4]

OC(Cn1cncn1)(Cn1cncn1)c1ccc(F)cc1F
inactive: Potency [1] | Potency [2] | Potency [3] | Potency [4]
